High-throughput results from PubChem.
Sm TGR inh: qHTS Assay for the Inhibitors of Schistosoma Mansoni Peroxiredoxins. Schistosoma mansoni thioredoxin glutathione reductase (TGR), Q962Y6. purified TGR, DTNB reduction, TNB absorbance 405 nm. Potency, µM (top dose mostly 114 µM), without a hit: top-dose activity change, negative = inhibition, most hits filed as inhibitors. 360,000 tested, 3% active. AID 485364, 2010; further: on the % scale 0 is the no-effect control and ±100 the full control effect; nearly all actives have a fitted effect of over 60% in size
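TGR 20 nM + NADPH 100 uM (dispensed conc.), cpd preinc 15 min RT; start with NADPH (500 uM addition) then DTNB (15 mM addition). Kinetic TNB absorbance, 405 nm filter. Four-parameter Hill fit across titration.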
SARS PLP yeast: qHTS of Yeast-based Assay for SARS-CoV PLP; S. cerevisiae expressing SARS-CoV PLpro, growth rescue; Potency, µM (highest dose often 32.9 µM), without a hit: at the top dose activity, positive = growth rescue, most hits filed as activators; 330,000 tested, 0.19% active; calls by dose curve; further: 0% is about no effect; nearly all actives have a fitted effect of over 55% in size
LmPK inhibitor: qHTS Assay for Inhibitors of Leishmania Mexicana Pyruvate Kinase (LmPK); Q27686; purified LmPK, Kinase-Glo ATP luminescence, 1 h; Potency, µM (series often up to 57.5 µM), for the others: at the highest dose activity change, negative = inhibition, usual class: inhibitors; 290,000 tested, 0.37% active; AID 1721, 2009; further: on the % scale 0 is the no-effect control and ±100 the full control effect
Target sequence (Q27686 whole entry, looked up): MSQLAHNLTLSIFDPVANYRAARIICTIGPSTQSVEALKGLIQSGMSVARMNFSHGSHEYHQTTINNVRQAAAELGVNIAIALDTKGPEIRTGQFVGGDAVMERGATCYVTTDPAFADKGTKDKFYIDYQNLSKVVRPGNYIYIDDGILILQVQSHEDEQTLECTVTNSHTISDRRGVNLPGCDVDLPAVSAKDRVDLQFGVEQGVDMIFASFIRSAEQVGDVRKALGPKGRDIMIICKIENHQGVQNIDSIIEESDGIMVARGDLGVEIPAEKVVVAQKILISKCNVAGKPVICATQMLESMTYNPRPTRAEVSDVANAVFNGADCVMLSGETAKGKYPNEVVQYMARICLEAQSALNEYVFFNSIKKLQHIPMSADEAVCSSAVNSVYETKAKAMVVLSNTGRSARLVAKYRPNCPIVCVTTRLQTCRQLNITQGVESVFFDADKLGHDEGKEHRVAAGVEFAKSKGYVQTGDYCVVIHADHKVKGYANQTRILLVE
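In 50 mM imidazole pH 7.2 with 7 mM MgCl2, LmPK (0.1 nM) turned over PEP (0.5 mM) and ADP (0.1 mM) for 1 h at room temperature. Luciferase read-out of ATP.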
RE007 growth inh: qHTS Assay for Inhibitors of the HIV-1 protein Vpr; S. pombe RE007 Vpr strain, BacTiter-Glo ATP luminescence, 24 h; Potency, µM (highest dose often 92.2 µM), without a hit: at the top dose activity change, negative = less growth, actives largely listed as inhibitors; 360,000 tested, 0.21% active; active means well fitted falling curve with a large enough effect; inconclusive means small, poorly fitted or top-dose-only effect; inactive means no such curve, though single readings can be large or run the other way; further: on the % scale 0 is the no-effect control and ±100 the full control effect; nearly all actives have a fitted effect of over 50% in size
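Fission yeast strain RE007, carrying one chromosomally integrated HIV-1 vpr copy, was seeded at OD 0.01 in PMG+AL medium with 23 nL pinned compound. After 24 h at 30 °C and 99% humidity, viability was read by BacTiter-Glo luminescence.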
Tb PYK inh: qHTS of Trypanosoma Brucei Inhibitors | TbPYK enzyme, Kinase-Glo Plus ATP luminescence, 45 min | pyruvate kinase (Trypanosoma brucei), Q57TT1 | 410,000 tested, 0.12% active | Potency, µM (top dose mostly 76.8 µM), for the others: at the top dose activity, negative = inhibition, usual class: inhibitors; further: on the % scale 0 is the no-effect control and ±100 the full control effect; nearly all actives have a fitted effect of over 50% in size
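Readout: single end-point luminescence (Kinase-Glo Plus, 10 min). Reaction conditions were TbPYK/substrate plus 130 uM ADP, 45 min at RT, pH 7.2 TEA buffer. No-enzyme wells served as controls, and data were normalized before concentration-response fitting.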
NS1 inh: qHTS Assay for Inhibitors of Influenza NS1 Protein Function. Potency, µM (top dose mostly 46.1 µM), without a hit: at the highest dose activity, positive = more growth. 270,000 tested, 0.4% active. AID 2326, 2010; calls by dose curve; further: actives are rising curves; nearly all actives have a fitted effect of over 50% in size
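OD600 was taken as the measure of yeast growth restored by compound in an NS1-expressing S. cerevisiae strain. Cells had been washed out of glucose medium and diluted 1:100 into galactose -URA medium, pH 6.0.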
The depositor's hits bear a star; ? = inconclusive; / = not tested or not shown; [ ] = another dose, or the depositor's remark. Sampled rows, rich in hits. Any-hit rate of the full collection: about 3.3%. Unless noted, the call rests on the fitted dose curve; in most records, active means well fitted curve in the direction sought with a large enough effect; inconclusive means small, poorly fitted or top-dose-only effect, or another doubt; inactive means no such curve, though single readings can be large; an effect the other way counts as inactive or inconclusive. Potency means the concentration at half of the fitted maximal effect.

SMILES	Sm TGR inh	SARS PLP yeast	LmPK inhibitor	RE007 growth inh	Tb PYK inh	NS1 inh
N/C(=N\OC(=O)c1cccc(F)c1)c1ccccc1	13.1%	0.6%	15.8µM*	-28.2%	-24.8%	-4.4%
COC(=O)c1cccc(NC(=S)Nc2ccccc2Cl)c1	22.4µM*	2.2%	3.9%	-8.9%	0.3%	-1.6%
O=C(/C=C/Sc1ccccc1)c1ccc(Cl)cc1	31.6µM*	-16.4%	-9.5%	?	4.1%	-13.3%
COc1cc(C=C2C(=O)NC(=O)NC2=O)ccc1OS(=O)(=O)c1ccccc1[N+](=O)[O-]	2.82µM*	-1.9%	9.1%	-17.2%	-26.3%	14.9%
Cc1cc(C)c(NC(=O)Cn2c(=O)n(CCc3ccccc3)c(=O)c3ccccc32)c(C)c1	1.0%	/	/	/	1.5%	/
Cc1ccc(C(=O)Oc2ccc(Cl)c3cccnc23)cc1[N+](=O)[O-]	10.9%	-19.6%	2.9%	-8.9%	0.5%	-53.7%
O=C(Nc1nc2ccc(F)cc2s1)c1nc(S(=O)(=O)Cc2ccccc2)ncc1Cl	?	/	/	/	0.7%	/
O=C(Cc1ccc(F)cc1)NCCc1csc2nc(-c3ccc(Cl)cc3)nn12	-1.3%	/	/	/	0.8%	/
Cc1cccc(C)c1NC(=O)c1nc(S(=O)(=O)Cc2ccccc2)ncc1Cl	12.6µM*	-10.2%	1.7%	-6.9%	0.6%	-38.9%
COc1cc(C2NC(=O)NC(O)(C(F)(F)F)C2C(=O)c2ccc(Cl)cc2)ccc1O (stereo unspecified)	?	1.3%	2.1%	10.7%	1.3%	1.2%
Cc1cc(C)n(-c2nc3cc(Cl)ccc3nc2N2CCN(c3ccccc3F)CC2)n1	6.4%	/	/	/	1.2%	/
C=CCn1c(-c2cccc3ccccc23)n[nH]c1=S	0.1%	?	8.91µM*	3.5%[3.69 µM]	/	-1.3%
Cc1cc(O)c(C(=O)/C=C/c2ccc(Cl)cc2)c(=O)o1	25.1µM*	-1.9%	3.5%	1.1%	6.1%	13.6%
O=C(NCc1ccco1)c1cc2c(s1)CSC2	17.8µM*	-8.7%	6.0%	-7.0%	-21.9%	-3.9%
Cc1cc(C)c(S(=O)(=O)NCc2csc(-c3ccccc3)n2)c(C)c1	4.4%	/	/	/	-5.3%	/
CCCc1nnc(NC(=O)c2nc(S(=O)(=O)Cc3cccc(C)c3)ncc2Cl)s1	35.5µM*	1.4%	-0.4%	1.8%	2.9%	21.0%
O=C(CCN1CCOCC1)c1ccc(N2CCCCC2)cc1	14.1µM*	1.7%	/	?	-8.2%	/
CCC(Sc1nnc2c(n1)[nH]c1ccccc12)C(=O)Nc1nnc(C(C)C)s1 (stereo unspecified)	4.4%	/	/	/	4.9%	/
CCOC(=O)c1c(C)n(C(=O)c2ccco2)c(=O)n1C(=O)c1ccco1	35.5µM*	1.0%	-4.6%	1.5%	1.5%	-8.1%
CCOC(=O)C1=C(c2ccccc2)NC(SCC(=O)Nc2ccc(C)cc2)=C(C#N)C1c1ccco1 (stereo unspecified)	-10.6%	/	5.6%	-4.2%	1.8%	-33.1%
CS(=O)(=O)N1N=C(c2ccco2)CC1c1cccc([N+](=O)[O-])c1 (stereo unspecified)	44.7µM*	0.5%	8.7%	12.2%	0.3%	3.8%
COc1cc(/C=C/C(=O)c2c(O)cc(C)oc2=O)cc(OC)c1O	100µM*	3.1%	7.9%	-12.3%	-14.4%	1.1%
Cc1cc(NC(=O)CCl)no1	8.91µM*	14.7%	3.1%	16.9%	2.8%	4.8%
O=C(NCc1ccco1)c1cccs1	35.5µM*	2.6%	9.9%	-1.4%	-0.5%	-4.7%
COc1ccc2cc(C(=O)/C=C/c3cc(OC)c(O)c(OC)c3)ccc2c1	-35.1%	-0.6%	-1.1%	-22.3%	0.0%	15.9%
SMILES	Sm TGR inh	SARS PLP yeast	LmPK inhibitor	RE007 growth inh	Tb PYK inh	NS1 inh
CCOC(=O)C1CCN(C(c2ccc(C)cc2)c2c(O)cc(C)n(CCOC)c2=O)CC1 (stereo unspecified)	7.94µM*	/	/	/	6.1%	/
CSc1ccc(/C=C/C(=O)c2c(O)cc(C)oc2=O)cc1	-28.2%	-0.6%	?	-27.4%	-6.1%	?
Cc1cc([N+](=O)[O-])c2ccccc2[n+]1[O-]	12.6µM*	-22.4%	-4.2%	14.1µM*	-1.0%	-92.6%
COc1ccc(CCNC(=O)c2nc(SCc3ccc(F)cc3)ncc2Cl)cc1OC	-2.2%	/	/	/	-1.1%	/
CCN(CC)c1cc(C)c2cc(NC(=O)/C=C/c3cc(OC)c(OC)c(OC)c3)ccc2n1	-15.1%	/	/	/	0.6%	/
COc1cccc(/C=C/C(=O)c2c(O)cc(C)oc2=O)c1O	-32.4%	6.7%	3.7%	-27.9%	-4.8%	-92.4%
O=C(CCC(=O)c1ccc(F)cc1)OCc1nnc(-c2ccc([N+](=O)[O-])cc2)o1	20µM*	2.3%	/	-28.9%	0.3%	/
O=C(c1ccco1)N1CCn2cccc2C1c1ccccc1 (stereo unspecified)	35.5µM*	-0.3%	4.0%	-5.0%	-3.3%	/
Cc1cc(C)n2nc(CNC(=O)c3ccc(Cl)cc3)nc2n1	7.2%	/	/	/	0.6%	/
O=C(NC(=S)Nc1ccc(S(=O)(=O)Nc2nccs2)cc1)c1cccnc1	12.6µM*	2.8%	-2.2%	-23.2%	-3.6%	2.1%
Cc1ccc(CNC(=O)CCc2c(C)c3cc4c(C)coc4cc3oc2=O)cc1	-3.2%	/	/	/	-1.8%	/
CC[C@@H]1C=C(C)C[C@H](C)C[C@H](OC)[C@H]2O[C@@](O)(C(=O)C(=O)N3CCCC[C@H]3C(=O)O[C@H](/C(C)=C/[C@@H]3CC[C@@H](O)[C@H](OC)C3)[C@H](C)[C@@H](O)CC1=O)[C@H](C)C[C@@H]2OC	-3.2%	-38.0%	3.5%	/	/	-26.6%
COCc1ccc(CN2CCc3c([nH]c4ccccc34)C2CC(C)C)o1 (stereo unspecified)	35.5µM*	0.1%	10.0%	-17.9%	-11.2%	28.2%
CCc1[nH]c(=O)[nH]c1C(C)S(=O)(=O)c1ccc(C)cc1 (stereo unspecified)	0.282µM*	-1.2%	9.5%	-0.2%	-1.3%	7.4%
COC(=O)c1cc(NC(=O)c2ccccc2)c(=O)oc1C	-20.4%	-7.6%	0.0%	-23.4%	-0.7%	-6.9%
[Cu].[NH-][C@H](CC(=O)O)C(=O)O.[NH-][C@H](CC(=O)O)C(=O)O	/	/	/	/	/	-5.6%
Cc1ccc(CNC(=O)CN2C(=O)CCn3nc(-c4ccccc4)cc32)cc1	-2.4%	/	/	/	1.9%	/
CCOC(=O)c1ccccc1NC(=O)NCc1c(-n2cccc2)sc2c1CCCC2	-9.8%	/	/	/	3.1%	/
CCn1nc(C(=O)OCC(=O)N2CCc3ccccc32)c2ccccc2c1=O	20µM*	-11.1%	0.9%	17.8%	-0.7%	-8.1%
